Screening results from PubChem.
Hits are enriched below; roughly 9.6% of the tested compounds scored in any of these assays.
L major viab – Leishmania major promastigote growth inhibition, primary screen; Leishmania major promastigotes, resazurin fluorescence viability; inhibition, % at 10 µM; AID 1063, 2008; hit rate 9% among 200,000; in the data active = inhibition above about 50%;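 note: promastigotes grown with compound for 44 hours at 28 °C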
HCT116 bCat-KO – primary screen for growth suppressors in beta-catenin knockout HCT116 cells (colon tumor, human); viability, % at 10 µM; HCT116 beta-catenin knockout viability, CellTiter-Glo, 60 h; hits give low values; hit rate 1.5% among 140,000;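 active = viability at or under a set limit, the compound median less 4 SD, cut at about 6% in these data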;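 note: 0% = Hyamine 1622 control at 20 µM and 100% = untreated cell control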
Insulin prom up – insulin promoter activators in MIN6 cells, imaging, high-content screening, mouse beta cells. hit rate 0.3% among 190,000. MIN6 insulin promoter-GFP reporter; hits give high values. AID 1625, 2009. z-score at 5 µM;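 active = z-score above 3 at 5 µM with at least 500 cells counted in the well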
HCT116 PTEN-null – growth suppression of PTEN-null HCT116, primary screen, cell-based, CellTiter-Glo | HCT116 PTEN-null viability, 60 h; hits give low values | viability, % at 10 µM | hit rate 1.2% among 140,000;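 active = viability at or below a set limit, 4 SD under the median of all tested compounds, cut at about 3.7% in these data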;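 note: PTEN knockout HCT116 line with beta catenin targeted HCT116 as companion control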
Autophagy HCS – autophagy modulators in MEF cells, primary screen, imaging, high-content, MEF GFP-LC3; AID 463193, 2010; MEF GFP-LC3 puncta imaging; test concentration mostly 10 µM; calls only at 10 µM (by protocol); hit rate 0.98% among 190,000;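 active = percentage of spot-positive cells more than 3 SD above its plate mean, without a fluorescence outlier flag or 80% toxicity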;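 note: spot-positive cell cutoff set from DMSO-treated cells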
INS promoter inh – inhibitors of insulin promoter-driven GFP, primary screen, imaging, TRM-6 cells (human fetal islet line), eGFP reporter, cell count. reporter expression induced with tamoxifen. inhibition, % at 2 µM. hit rate 0.9% among 130,000;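 active = inhibition above the mean plus 3 SD, with well images judged a real hit on visual review, cut at about 60% in these data, passing the limit was not always enough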
Numbers without * were called inactive; i = inactive; . = no result given.

SMILES | L major viab | HCT116 bCat-KO | Insulin prom up | HCT116 PTEN-null | Autophagy HCS | INS promoter inh
O=C(NCCC1=CCCCC1)C(=O)NCC1OCCCN1S(=O)(=O)c1ccccc1 (centres undefined) | 96* | 93 | 0.11 | 89 | i | 7
N#CC1=C(N)SC2(CCCCC2)SC1c1ccccc1 (centres undefined) | -7 | 96 | -0.88 | 97 | i | -9
O=C(COC(=O)C1CSC2(c3ccc(F)cc3)CCC(=O)N12)NC(=O)NC1CCCC1 (centres undefined) | -5 | . | 0.01 | . | i | -50
CCOCCCNC(=O)c1c[nH]c2ccc(S(=O)(=O)Nc3cccc(OC)c3)cc2c1=O | -24 | 91 | 1.2 | 98 | i | 19
CC1(c2ccccc2)NC(=O)N(CC(=O)NCCC2=CCCCC2)C1=O (centres undefined) | 3 | 105 | -0.11 | 95 | i | 12
COc1cccc(C(=O)COc2ccccc2-c2ccccc2)c1 | 53* | 87 | -0.34 | 88 | i | 18
CCN(CC)C1CCCCC1NS(=O)(=O)c1ccc(Cl)cc1 (centres undefined) | -5 | 93 | -1.5 | 102 | . | .
Fc1ccccc1Cc1noc(CN2CCN(C/C=C/c3ccccc3)CC2)n1 | 85* | . | . | . | i | .
Cc1cc(/C=N/NC(N)=S)c(C)n1-c1ccc(Cl)c(Cl)c1 | 100* | 34 | -0.1 | 25 | i | -14
CC(C)C(c1nnnn1C1CCCC1)N1CCc2ccccc21 (centres undefined) | 31 | 73 | 0.3 | 74 | i | .
COC(=O)C1=CN(Cc2ccc(OC)cc2)C=C(C(=O)OC)C1c1ccsc1 | 100* | . | -0.29 | . | i | .
N#Cc1cc2c([nH]c1=S)CCCC2 | -7 | 92 | 0.59 | 90 | i | -19
Cc1cc(C)nc(NC(=O)c2ccc(COc3ccccc3Cl)cc2)c1 | 6 | . | -1.1 | . | i | 19
CCOc1cc(/C=N/NC(=O)c2nn(C)cc2Br)ccc1OCc1ccccc1Cl | 72* | 80 | 0.05 | 80 | i | 0
CC(=O)Nc1ccc(C(=O)OCC(=O)c2ccc(C)c([N+](=O)[O-])c2)cc1 | 58* | 82 | 0.18 | 107 | i | .
Cc1nnc2ccc(N3CCCC3)nn12 | -11 | 106 | -0.53 | 103 | i | 28
CSc1nc2ccc(S(=O)(=O)N(C)C)cc2s1 | -2 | 99 | -0.19 | 96 | i | -3
COc1ccccc1Oc1c(C)oc2c(CN3CCN(C)CC3)c(O)ccc2c1=O | 21 | 87 | 0.05 | 95 | i | -29
CCc1cccc2c(=O)c(C(=O)N3CCCCCC3)c[nH]c12 | -5 | 99 | -0.02 | 94 | i | 4
CCCC(=O)Nc1nc(C)c(-c2csc(Nc3ccccc3OC)n2)s1 | 59* | 84 | -1.5 | 85 | i | 4
Cc1cc2nc(-c3ccncc3)cc(C(F)(F)F)n2n1 | 1 | . | -0.85 | . | i | -27
C/C(=C\C(=O)c1ccc(F)cc1)NCc1ccc2c(c1)OCO2 | -4 | 99 | -0.39 | 99 | i | 3
CCOc1cc(C(N)=O)cc(Br)c1OCc1ccccc1 | 100* | . | -0.38 | . | i | .
CCOc1ccccc1NC(=O)CCC(=O)Nc1ccc2nc(N3CCN(C)CC3)cc(C)c2c1 | 74* | 97 | 0.28 | 95 | i | 3
O=C(C#Cc1ccccc1)c1cccc([N+](=O)[O-])c1 | 22 | 2.4* | -0.52 | 2.1* | i | 20
Cc1cc(C)cc(NCc2cc3c(cc2[N+](=O)[O-])OCO3)c1 | 4 | 79 | -0.89 | 74 | i | 0
CCOC(=O)c1[nH]c(C)c(C(=O)N2CCN(c3ccccc3)CC2)c1C | -3 | 92 | 0.46 | 94 | i | .
CCOc1ccc(-c2noc(COC)n2)cc1OC | -1 | 103 | 0.21 | 110 | i | -181
CC(OCC(O)CN(C)CCOc1ccccc1)c1ccc(Cl)cc1 (centres undefined) | 99* | 72 | -2.1 | 86 | i | -21
